{"source": "paper PMC7826789", "about": "(International Journal of Molecular Sciences, 2021)", "key": {"[1]": {"system": "PIK3C3"}, "[2]": {"system": "PIK3CB"}, "[3]": {"system": "PIK3C2G"}, "[4]": {"system": "NUAK1"}, "[5]": {"system": "PIK3CG"}, "[6]": {"system": "NUAK2"}, "[7]": {"system": "PIK3CD"}, "[8]": {"system": "PDPK1"}, "[9]": {"system": "PDGFRA"}, "[10]": {"system": "PDGFRB"}, "[11]": {"system": "PI4KB"}, "[12]": {"system": "PIK3C2B"}, "[13]": {"system": "NLK"}, "[14]": {"system": "PHK"}, "[15]": {"system": "NTRK3"}, "[16]": {"system": "NEK6"}, "[17]": {"system": "NEK9"}, "[18]": {"system": "NTRK1"}, "[19]": {"system": "NTRK2"}, "[20]": {"system": "NEK5"}}, "data": [{"smiles": "O=c1cc(N2CCOCC2)nc2n(Cc3ccccc3F)ccn12", "note": "[GSK2297428]", "values": [{"measurement": "Kinases covered", "setting": "[1]", "value": "PIK3C3"}]}, {"smiles": "Cc1c(Cn2c(C)c(C)n3c(=O)cc(N4CCOCC4)nc23)cccc1C(F)(F)F", "note": "[GSK2328680]", "values": [{"measurement": "Kinases covered", "setting": "[2]", "value": "PIK3CB"}]}, {"smiles": "CN(C)C(=O)/C(C#N)=C/c1ccc(-c2nc3cnc4[nH]ccc4c3n2C2CCCCC2)o1", "note": "[FM-381]", "values": [{"measurement": "Kinases covered", "setting": "[3]", "value": "PIK3C2G"}]}, {"smiles": "CN1C(=O)c2ccccc2N(C)c2nc(Nc3cnn(C4CCNCC4)c3)ncc21", "note": "[XMD-17-51]", "values": [{"measurement": "Kinases covered", "setting": "[4]", "value": "NUAK1"}]}, {"smiles": "CC(C)N1CC(=O)N(C)c2cnc(Nc3cccc(S(=O)(=O)CCN4CCOCC4)c3)nc21", "note": "[BI00009348]", "values": [{"measurement": "Kinases covered", "setting": "[5]", "value": "PIK3CG"}]}, {"smiles": "C[C@@H]1CCNC(=O)c2cc3ccc(C(=O)Nc4nc5ccccc5n4CCCN(C)C)cc3n21", "note": "[BI00645435]", "values": [{"measurement": "Kinases covered", "setting": "[6]", "value": "NUAK2"}]}, {"smiles": "Cc1nnc(-c2ccc3occ(-c4ccc(S(C)=O)cc4)c3c2)[nH]1", "note": "(stereo not drawn) [TPKI-85]", "values": [{"measurement": "Kinases covered", "setting": "[1]", "value": "PIK3C3"}]}, {"smiles": "CC(C)N1CCN(Cc2cnc(-c3cc(-c4cccc5[nH]ccc45)cc4[nH]ncc34)o2)CC1", "note": "[GSK2269557]", "values": [{"measurement": "Kinases covered", "setting": "[7]", "value": "PIK3CD"}]}, {"smiles": "CC[C@@H]1CO[C@H](C(=O)Nc2ccccc2)CN1c1cc(-c2ccc3c(N)n[nH]c3c2)nc(NC)n1", "note": "[GSK2376236]", "values": [{"measurement": "Kinases covered", "setting": "[8]", "value": "PDPK1"}]}, {"smiles": "Cc1cnc(N)c(/C=C/c2cncc(C(=O)NCCc3ccc(Cl)cc3Cl)c2)c1", "note": "[GSK190937]", "values": [{"measurement": "Kinases covered", "setting": "[9]", "value": "PDGFRA"}]}, {"smiles": "CNS(=O)(=O)c1ccc(N(C)C)c(Nc2ncnc3cc(OC)c(OC)cc23)c1", "note": "[GSK114]", "values": [{"measurement": "Kinases covered", "setting": "[10]", "value": "PDGFRB"}]}, {"smiles": "COc1ccc(-c2cc3c(C)nc(N)nc3n([C@H]3CC[C@H](OCCO)CC3)c2=O)cn1", "note": "[PFE-PKIS 29]", "values": [{"measurement": "Kinases covered", "setting": "[11]", "value": "PI4KB"}, {"measurement": "Kinases covered", "setting": "[12]", "value": "PIK3C2B"}, {"measurement": "Kinases covered", "setting": "[3]", "value": "PIK3C2G"}, {"measurement": "Kinases covered", "setting": "[2]", "value": "PIK3CB"}, {"measurement": "Kinases covered", "setting": "[7]", "value": "PIK3CD"}]}, {"smiles": "Fc1ccc(-c2nn3ccccc3c2-c2ccncc2)cc1", "note": "[GW434756X]", "values": [{"measurement": "Kinases covered", "setting": "[13]", "value": "NLK"}]}, {"smiles": "Cc1c(Cn2ccn3c(=O)nc(N4CCOCC4)cc23)cccc1C(F)(F)F", "note": "[GSK2336394]", "values": [{"measurement": "Kinases covered", "setting": "[2]", "value": "PIK3CB"}]}, {"smiles": "Cc1ccc(NC(=O)Nc2ccccc2F)cc1-c1ccc(C(=O)Nc2ccncc2)cc1", "note": "[GSK1398477]", "values": [{"measurement": "Kinases covered", "setting": "[10]", "value": "PDGFRB"}]}, {"smiles": "FC1=CC(C3=NC2=CC(OC)=C(OC)C=C2C(N[C@H]4[C@H]([C@](C)(O)C)CNC4)=N3)=C(O)C=C1.Cl.Cl", "note": "[CCT241533]", "values": [{"measurement": "Kinases covered", "setting": "[14]", "value": "PHK"}]}, {"smiles": "COc1ncc(-c2cc(-c3ncc(CN4C[C@@H](C)O[C@@H](C)C4)o3)c3cn[nH]c3c2)cc1NS(C)(=O)=O", "note": "[GSK2292767]", "values": [{"measurement": "Kinases covered", "setting": "[7]", "value": "PIK3CD"}]}, {"smiles": "CC(=O)c1cccc(NC(=O)NC2CCN(c3ccnc(Nc4ccc(F)cc4)n3)C2)c1", "note": "(stereo not drawn) [GSK1379710]", "values": [{"measurement": "Kinases covered", "setting": "[15]", "value": "NTRK3"}]}, {"smiles": "CCOc1ccc2c(-c3ccnc(Nc4cc(OC)cc(C(F)(F)F)c4)n3)cnn2n1", "note": "[GW807982X]", "values": [{"measurement": "Kinases covered", "setting": "[16]", "value": "NEK6"}]}, {"smiles": "Cc1nc(Nc2cnn(C3CCNCC3)c2)nc2c1N(C)C(=O)c1cc3ccccc3cc1N2C", "note": "[HTH-01-015]", "values": [{"measurement": "Kinases covered", "setting": "[4]", "value": "NUAK1"}]}, {"smiles": "CNc1nc(-c2ccc3c(N)n[nH]c3c2)cc(N2C[C@@H](C(=O)Nc3ccccc3)CC[C@H]2C)n1", "note": "[GSK2298859]", "values": [{"measurement": "Kinases covered", "setting": "[8]", "value": "PDPK1"}]}, {"smiles": "COc1cc2ncn(-c3cc(O[C@H](C)c4ccccc4Cl)c(C(N)=O)s3)c2cc1OC", "note": "[GSK237701A]", "values": [{"measurement": "Kinases covered", "setting": "[17]", "value": "NEK9"}, {"measurement": "Kinases covered", "setting": "[9]", "value": "PDGFRA"}, {"measurement": "Kinases covered", "setting": "[10]", "value": "PDGFRB"}]}, {"smiles": "O=C(O)/C=C/C(=O)O.OCCCNc1nccc(-c2c(-c3ccc(F)cc3)nn3cc(C(F)(F)F)ccc23)n1", "note": "[GW569293E]", "values": [{"measurement": "Kinases covered", "setting": "[13]", "value": "NLK"}]}, {"smiles": "COc1cc2c(cc1OC)C(=C(Nc1ccccc1)c1cccc(CN)c1)C(=O)N2", "note": "[BIBF0846CL]", "values": [{"measurement": "Kinases covered", "setting": "[10]", "value": "PDGFRB"}]}, {"smiles": "Cc1cn(-c2cc(NC(=O)c3ccc4c(c3)CN(c3cncnc3)C[C@@H]4C)cc(C(F)(F)F)c2)cn1", "note": "[D2202-1]", "values": [{"measurement": "Kinases covered", "setting": "[18]", "value": "NTRK1"}, {"measurement": "Kinases covered", "setting": "[19]", "value": "NTRK2"}]}, {"smiles": "O=C(Nc1ccccc1)Nc1cccc(Oc2ccc3nccn3n2)c1", "note": "[TPKI-39]", "values": [{"measurement": "Kinases covered", "setting": "[9]", "value": "PDGFRA"}, {"measurement": "Kinases covered", "setting": "[10]", "value": "PDGFRB"}]}, {"smiles": "CC(C)C(=O)N[C@@H]1CCN(C(=O)Nc2nc3c(s2)-c2nc(-c4ccccc4Cl)ncc2CC3)C1", "note": "[BI00047804]", "values": [{"measurement": "Kinases covered", "setting": "[20]", "value": "NEK5"}, {"measurement": "Kinases covered", "setting": "[5]", "value": "PIK3CG"}]}, {"smiles": "C[C@@H](Oc1cc(-n2cnc3ccc(OC4CCN(C)CC4)cc32)sc1C(N)=O)c1ccccc1Cl", "note": "[GSK579289A]", "values": [{"measurement": "Kinases covered", "setting": "[17]", "value": "NEK9"}]}, {"smiles": "COc1ccc(-c2cc3c(C)nc(N)nc3n([C@H]3CC[C@H](O)CC3)c2=O)cn1", "note": "[PFE-PKIS 40]", "values": [{"measurement": "Kinases covered", "setting": "[11]", "value": "PI4KB"}, {"measurement": "Kinases covered", "setting": "[12]", "value": "PIK3C2B"}, {"measurement": "Kinases covered", "setting": "[3]", "value": "PIK3C2G"}, {"measurement": "Kinases covered", "setting": "[2]", "value": "PIK3CB"}, {"measurement": "Kinases covered", "setting": "[7]", "value": "PIK3CD"}, {"measurement": "Kinases covered", "setting": "[5]", "value": "PIK3CG"}]}, {"smiles": "Cn1ccc2ncnc(Oc3ccc(NC(=O)Nc4ccccc4)cc3)c21", "note": "[TPKI-69]", "values": [{"measurement": "Kinases covered", "setting": "[9]", "value": "PDGFRA"}, {"measurement": "Kinases covered", "setting": "[10]", "value": "PDGFRB"}]}, {"smiles": "O=C(Nc1n[nH]c2cc(-c3cccc(F)c3)ccc12)C1CC1", "note": "[SB-735464]", "values": [{"measurement": "Kinases covered", "setting": "[13]", "value": "NLK"}]}, {"smiles": "COc1ccccc1-c1cc(/C=C2\\C(=O)Nc3ncc(Br)cc32)cc(Br)c1O", "note": "[GW442130X]", "values": [{"measurement": "Kinases covered", "setting": "[18]", "value": "NTRK1"}, {"measurement": "Kinases covered", "setting": "[15]", "value": "NTRK3"}]}, {"smiles": "CCC(=O)Nc1cccc(Oc2nc(Nc3ccc(N4CCN(C)CC4)cc3OC)ncc2Cl)c1", "note": "[WZ4003]", "values": [{"measurement": "Kinases covered", "setting": "[4]", "value": "NUAK1"}, {"measurement": "Kinases covered", "setting": "[6]", "value": "NUAK2"}]}, {"smiles": "Cc1c(Cn2c(C)nn3c(=O)cc(N4CCO[C@H](C)C4)nc23)cccc1C(F)(F)F", "note": "[GSK2373690]", "values": [{"measurement": "Kinases covered", "setting": "[2]", "value": "PIK3CB"}, {"measurement": "Kinases covered", "setting": "[5]", "value": "PIK3CG"}]}, {"smiles": "COc1cc2nccc(Nc3ccc(OCc4ccc(NC(C)=O)cc4)cc3)c2cc1OC", "note": "[GW440135]", "values": [{"measurement": "Kinases covered", "setting": "[9]", "value": "PDGFRA"}]}, {"smiles": "Nc1ncnc2occ(-c3ccc(NC(=O)Nc4cc(C(F)(F)F)ccc4F)cc3)c12", "note": "[GW770249X]", "values": [{"measurement": "Kinases covered", "setting": "[18]", "value": "NTRK1"}, {"measurement": "Kinases covered", "setting": "[9]", "value": "PDGFRA"}]}, {"smiles": "NS(=O)(=O)c1cccc(-c2ccc3nccc(-c4cccc(S(N)(=O)=O)c4)c3c2)c1", "note": "[GW867253]", "values": [{"measurement": "Kinases covered", "setting": "[11]", "value": "PI4KB"}, {"measurement": "Kinases covered", "setting": "[5]", "value": "PIK3CG"}]}]}
